# Laboratory results reported in PubChem BioAssay AID1159580 (chemical genetic matrix, 2015).
# Screen size: about 5,500 compounds; about 2,000 (36%) were called active. Roughly 18% stayed inconclusive and do not appear here. The list shows a part of the results. Unmarked numbers belong to inactive results. Cut-off read from the data, not from the text of the source: active = normalized growth mostly below about 0.91 (no sharp cut-off); inconclusive = no clear call, values can overlap the other calls; inactive = mostly above about 0.92.
# Assay: chemical genetic growth profiling, strain panel (AID 1159580);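 note: tested at 20 µM; growth read once vehicle control cultures reached saturation at 30 °C; 1 = growth at the plate median or of vehicle wells; lower values mean less growth of the strain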
# Details: growth OD
smiles,measurement,setting,value
CC(=O)Oc1cccc2c1C(=O)c1c(OC(C)=O)cc(C(=O)O)cc1C2=O,normalized growth,"S. cerevisiae deletion strains, locus YJR075W, strain HOC1, stronger effect = lower value",0.994
same,normalized growth,"S. cerevisiae deletion strains, locus YKL009W, strain mrt4, stronger effect = lower value",0.986
same,normalized growth,"S. cerevisiae deletion strains, locus YKL068W, stronger effect = lower value",0.993
same,normalized growth,"S. cerevisiae deletion strains, locus YKL085W, strain MDH1 (second series), stronger effect = lower value",1
same,normalized growth,"S. cerevisiae deletion strains, locus YKL085W, strain MDH1, stronger effect = lower value",1
same,normalized growth,"S. cerevisiae deletion strains, locus YKL160W, strain elf1, stronger effect = lower value",0.901 (active)
same,normalized growth,"S. cerevisiae deletion strains, locus YKL190W, strain CNB1, stronger effect = lower value",0.986
same,normalized growth,"S. cerevisiae deletion strains, locus YKR001C, strain vps1, stronger effect = lower value",0.174 (active)
same,normalized growth,"S. cerevisiae deletion strains, locus YKR026C, strain gcn3, stronger effect = lower value",0.908 (active)
same,normalized growth,"S. cerevisiae deletion strains, locus YKR091W, strain srl3, stronger effect = lower value",0.944
same,normalized growth,"S. cerevisiae deletion strains, locus YLL001W, strain dnm1, stronger effect = lower value",0.901 (active)
same,normalized growth,"S. cerevisiae deletion strains, locus YLL026W, stronger effect = lower value",0.917 (active)
same,normalized growth,"S. cerevisiae deletion strains, locus YLL041C, strain sdh2, stronger effect = lower value",0.954
same,normalized growth,"S. cerevisiae deletion strains, locus YLR027C, strain aat2, stronger effect = lower value",0.92 (active)
same,normalized growth,"S. cerevisiae deletion strains, locus YLR039C, strain RIC1, stronger effect = lower value",1.02
same,normalized growth,"S. cerevisiae deletion strains, locus YLR058C, strain SHM2, stronger effect = lower value",1
same,normalized growth,"S. cerevisiae deletion strains, locus YLR102C, strain apc9, stronger effect = lower value",0.589 (active)
same,normalized growth,"S. cerevisiae deletion strains, locus YLR113W, strain HOG1, stronger effect = lower value",1
same,normalized growth,"S. cerevisiae deletion strains, locus YLR221C, strain rsa3, stronger effect = lower value",0.898 (active)
same,normalized growth,"S. cerevisiae deletion strains, locus YLR258W, strain gsy2, stronger effect = lower value",0.909 (active)
same,normalized growth,"S. cerevisiae deletion strains, locus YLR262C, strain YPT6 (second series), stronger effect = lower value",0.891
same,normalized growth,"S. cerevisiae deletion strains, locus YLR262C, strain YPT6, stronger effect = lower value",1.05
same,normalized growth,"S. cerevisiae deletion strains, locus YLR268W, strain sec22, stronger effect = lower value",0.39 (active)
same,normalized growth,"S. cerevisiae deletion strains, locus YLR320W, strain mms22, stronger effect = lower value",0.908
same,normalized growth,"S. cerevisiae deletion strains, locus YLR330W, strain CHS5, stronger effect = lower value",1.01
same,normalized growth,"S. cerevisiae deletion strains, locus YLR342W, strain FKS1 (second series), stronger effect = lower value",1.05
same,normalized growth,"S. cerevisiae deletion strains, locus YLR342W, strain FKS1, stronger effect = lower value",0.891 (active)
same,normalized growth,"S. cerevisiae deletion strains, locus YLR357W, strain rsc2, stronger effect = lower value",0.859
same,normalized growth,"S. cerevisiae deletion strains, locus YLR370C, strain arc18, stronger effect = lower value",0.917
same,normalized growth,"S. cerevisiae deletion strains, locus YLR371W, strain rom2, stronger effect = lower value",0.433 (active)
same,normalized growth,"S. cerevisiae deletion strains, locus YLR384C, strain iki3, stronger effect = lower value",0.954
same,normalized growth,"S. cerevisiae deletion strains, locus YLR418C, strain cdc73, stronger effect = lower value",0.28 (active)
same,normalized growth,"S. cerevisiae deletion strains, locus YML016C, strain PPZ1, stronger effect = lower value",1.01
same,normalized growth,"S. cerevisiae deletion strains, locus YML032C, strain rad52, stronger effect = lower value",0.392 (active)
same,normalized growth,"S. cerevisiae deletion strains, locus YML120C, strain ndi1, stronger effect = lower value",0.943
same,normalized growth,"S. cerevisiae deletion strains, locus YML124C, strain tub3, stronger effect = lower value",0.537 (active)
same,normalized growth,"S. cerevisiae deletion strains, locus YMR058W, strain fet3, stronger effect = lower value",0.806 (active)
same,normalized growth,"S. cerevisiae deletion strains, locus YMR078C, strain ctf18, stronger effect = lower value",0.826 (active)
same,normalized growth,"S. cerevisiae deletion strains, locus YMR125W, strain sto1, stronger effect = lower value",0.94
same,normalized growth,"S. cerevisiae deletion strains, locus YMR129W, stronger effect = lower value",0.947
same,normalized growth,"S. cerevisiae deletion strains, locus YMR205C, strain PFK2, stronger effect = lower value",0.948
same,normalized growth,"S. cerevisiae deletion strains, locus YMR223W, strain ubp8, stronger effect = lower value",0.301 (active)
same,normalized growth,"S. cerevisiae deletion strains, locus YMR231W, strain pep5, stronger effect = lower value",0.942
same,normalized growth,"S. cerevisiae deletion strains, locus YMR263W, strain SAP30, stronger effect = lower value",1
same,normalized growth,"S. cerevisiae deletion strains, locus YMR307W, strain GAS1, stronger effect = lower value",1.18
same,normalized growth,"S. cerevisiae deletion strains, locus YNL067W, strain RPL9B, stronger effect = lower value",1.01
same,normalized growth,"S. cerevisiae deletion strains, locus YNL071W, strain lat1, stronger effect = lower value",0.901 (active)
same,normalized growth,"S. cerevisiae deletion strains, locus YNL128W, strain TEP1, stronger effect = lower value",0.993
same,normalized growth,"S. cerevisiae deletion strains, locus YNL153C, strain GIM3, stronger effect = lower value",1.01
same,normalized growth,"S. cerevisiae deletion strains, locus YNL183C, strain NPR1, stronger effect = lower value",0.896
same,normalized growth,"S. cerevisiae deletion strains, locus YNL209W, strain ssb2, stronger effect = lower value",0.93
same,normalized growth,"S. cerevisiae deletion strains, locus YNL233W, strain BNI4, stronger effect = lower value",1.02
same,normalized growth,"S. cerevisiae deletion strains, locus YNL248C, strain rpa49, stronger effect = lower value",0.948
same,normalized growth,"S. cerevisiae deletion strains, locus YNL250W, strain rad50, stronger effect = lower value",0.992
same,normalized growth,"S. cerevisiae deletion strains, locus YNL271C, strain bni1, stronger effect = lower value",0.997
same,normalized growth,"S. cerevisiae deletion strains, locus YNL298W, strain CLA4, stronger effect = lower value",0.995
same,normalized growth,"S. cerevisiae deletion strains, locus YNL307C, strain MCK1, stronger effect = lower value",0.221 (active)
same,normalized growth,"S. cerevisiae deletion strains, locus YNL322C, strain KRE1 (second series), stronger effect = lower value",0.887 (active)
same,normalized growth,"S. cerevisiae deletion strains, locus YNL322C, strain KRE1, stronger effect = lower value",1
same,normalized growth,"S. cerevisiae deletion strains, locus YNR049C, strain mso1, stronger effect = lower value",0.956
same,normalized growth,"S. cerevisiae deletion strains, locus YNR052C, strain pop2, stronger effect = lower value",0.135 (active)
same,normalized growth,"S. cerevisiae deletion strains, locus YOL006C, strain TOP1, stronger effect = lower value",1.02
same,normalized growth,"S. cerevisiae deletion strains, locus YOL012C, strain htz1",2.42 [resistant] (active)
same,normalized growth,"S. cerevisiae deletion strains, locus YOL147C, strain pex11, stronger effect = lower value",0.433 (active)
same,normalized growth,"S. cerevisiae deletion strains, locus YOR001W, strain rrp6, stronger effect = lower value",0.952
same,normalized growth,"S. cerevisiae deletion strains, locus YOR061W, strain CKA2, stronger effect = lower value",0.996
same,normalized growth,"S. cerevisiae deletion strains, locus YOR069W, strain VPS5, stronger effect = lower value",1
same,normalized growth,"S. cerevisiae deletion strains, locus YOR070C, strain gyp1, stronger effect = lower value",0.932
same,normalized growth,"S. cerevisiae deletion strains, locus YOR080W, strain dia2, stronger effect = lower value",0.938
same,normalized growth,"S. cerevisiae deletion strains, locus YOR083W, strain WHI5, stronger effect = lower value",0.918
same,normalized growth,"S. cerevisiae deletion strains, locus YOR106W, strain vam3, stronger effect = lower value",0.905
same,normalized growth,"S. cerevisiae deletion strains, locus YOR136W, strain idh2, stronger effect = lower value",0.498 (active)
same,normalized growth,"S. cerevisiae deletion strains, locus YOR144C, strain elg1, stronger effect = lower value",0.609 (active)
same,normalized growth,"S. cerevisiae deletion strains, locus YOR184W, strain ser1, stronger effect = lower value",1.02
same,normalized growth,"S. cerevisiae deletion strains, locus YOR231W, strain MKK1, stronger effect = lower value",0.95
same,normalized growth,"S. cerevisiae deletion strains, locus YOR265W, strain rbl2, stronger effect = lower value",0.918 (active)
same,normalized growth,"S. cerevisiae deletion strains, locus YOR270C, strain vph1, stronger effect = lower value",0.925
same,normalized growth,"S. cerevisiae deletion strains, locus YOR290C, strain snf2, stronger effect = lower value",0.927
same,normalized growth,"S. cerevisiae deletion strains, locus YOR316C, strain cot1, stronger effect = lower value",0.433 (active)
same,normalized growth,"S. cerevisiae deletion strains, locus YPL051W, strain arl3, stronger effect = lower value",0.867 (active)
same,normalized growth,"S. cerevisiae deletion strains, locus YPL055C, strain LGE1, stronger effect = lower value",1.01
same,normalized growth,"S. cerevisiae deletion strains, locus YPL078C, strain atp4, stronger effect = lower value",0.899
same,normalized growth,"S. cerevisiae deletion strains, locus YPL106C, strain sse1, stronger effect = lower value",0.989
same,normalized growth,"S. cerevisiae deletion strains, locus YPL240C, strain hsp82, stronger effect = lower value",0.909 (active)
same,normalized growth,"S. cerevisiae deletion strains, locus YPL241C, strain CIN2, stronger effect = lower value",1.05
same,normalized growth,"S. cerevisiae deletion strains, locus YPL256C, strain CLN2, stronger effect = lower value",0.955
same,normalized growth,"S. cerevisiae deletion strains, locus YPR119W, strain clb2, stronger effect = lower value",0.63 (active)
same,normalized growth,"S. cerevisiae deletion strains, locus YPR141C, strain kar3, stronger effect = lower value",0.997
same,normalized growth,"S. cerevisiae deletion strains, locus YPR163C, strain tif3, stronger effect = lower value",0.359 (active)
same,normalized growth,"S. cerevisiae deletion strains, locus YPR167C, strain met16, stronger effect = lower value",0.309 (active)
same,normalized growth,"S. cerevisiae deletion strains, strain wtn01, stronger effect = lower value",0.22 (active)
same,normalized growth,"S. cerevisiae strains, strain wild type, stronger effect = lower value",0.998
